Calls of active or inactive are those of the source. Rule for the calls: active = hit-call score of the fitted dose curve at least 0.9, where 1 is the maximum; inactive = score below 0.9.
Assays:
[1] = read-out: Monokine induced gamma interferon (MIG), CXCL9 (gene 4283); assay: BSK_3C_MIG: BioMAP Diversity Plus: 3C Assay for Monokine induced gamma interferon (MIG) Biomarker Activity (AID 2283021); settings: primary human endothelial cells (HUVEC); actives raise or lower the signal
Summary of the method: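 ELISA measurement of MIG in human umbilical vein endothelial cells 24 h after treatment. Cytotoxicity tracked by SRB staining in parallel cultures; gain or loss of signal fitted relative to DMSO.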

[2] = BSK_3C_SRB: Viability Assessment in the BioMAP Diversity Plus: 3C Assay (AID 2283023); settings: primary human endothelial cells (HUVEC);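 note: fitted both ways against DMSO so a hit may be signal rise or drop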
Summary of the method: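 HUVEC, 24 h post-dose; 10% TCA fix, 0.1% SRB stain, A560 nm. Bidirectional curve fit vs DMSO negative control.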

[3] = read-out: Matrix Metallopeptidase 1 (MMP1), MMP1 (gene 4312); assay: BSK_BE3C_MMP1: BioMAP Diversity Plus: BE3C Assay for Matrix Metallopeptidase 1 (MMP1) Biomarker Activity (AID 2283024); settings: primary human bronchial epithelial cells; actives raise or lower the signal
Summary of the method: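 ELISA measurement of MMP-1 after 24 h compound exposure of primary human bronchial epithelial cells. Changes in either direction fitted relative to DMSO; parallel SRB staining checked overt cytotoxicity.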

[4] = read-out: Pselectin, SELP (gene 6403); assay: BSK_4H_Pselectin: BioMAP Diversity Plus: 4H Assay for Pselectin Biomarker Activity (AID 2283026); settings: primary human endothelial cells (HUVEC); actives raise or lower the signal
Summary of the method: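 ELISA of surface P-selectin on HUVEC, 24 h after dosing, with parallel SRB staining (0.1% after 10% TCA fixation, 560 nm) for overt cytotoxicity. Activity fitted in both directions relative to DMSO.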

[5] = BSK_4H_SRB: Viability Assessment in the BioMAP Diversity Plus: 4H Assay (AID 2283027); settings: primary human endothelial cells (HUVEC);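 note: cells exposed to compound for 24 h before staining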;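 for AC50: curves fitted both ways versus DMSO so AC50 may be loss or gain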
Summary of the method: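 HUVEC, 24 h post-dose; 10% TCA fix, 0.1% SRB stain, A560 nm. Total protein = overt cytotoxicity, parallel to biomarker read. Bidirectional fit vs DMSO baseline.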

[6] = read-out: Thrombomodulin, THBD (gene 7056); assay: BSK_3C_Thrombomodulin: BioMAP Diversity Plus: 3C Assay for Thrombomodulin Biomarker Activity (AID 2283029); settings: primary human endothelial cells (HUVEC); actives raise or lower the signal
Summary of the method: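 ELISA measurement of thrombomodulin on HUVEC surface 24 h after chemical dosing; activity fitted in both directions relative to DMSO vehicle.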

[7] = read-out: Urokinase-type plasminogen activator receptor (uPAR), PLAUR (gene 5329); assay: BSK_4H_uPAR: BioMAP Diversity Plus: 4H Assay for Urokinase-type plasminogen activator receptor (uPAR) Biomarker Activity (AID 2283030); settings: primary human endothelial cells (HUVEC); actives raise or lower the signal
Summary of the method: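 HUVEC, 24 h post-dose; uPAR by ELISA; bidirectional fit vs DMSO baseline.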

[8] = read-out: Vascular endothelial growth factor receptor 2 (Homo sapiens) (UniProt P35968); assay: BSK_4H_VEGFRII: BioMAP Diversity Plus: 4H Assay for Vascular endothelial growth factor receptor 2 (VEGFR2) Biomarker Activity (AID 2283031); settings: primary human endothelial cells (HUVEC); actives raise or lower the signal
Summary of the method: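 HUVEC (human primary), 4H system; 24 h post-dose; VEGFRII by ELISA; bidirectional curve fit vs DMSO baseline; gain or loss of signal scored.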

[9] = read-out: Human Leukocyte Antigen - DR isotype (HLADR), HLA-DRA (gene 3122); assay: BSK_BE3C_HLADR: BioMAP Diversity Plus: BE3C Assay for Human Leukocyte Antigen - DR isotype (HLADR) Biomarker Activity (AID 2283032); settings: primary human bronchial epithelial cells; actives raise or lower the signal
Summary of the method: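 Cell-surface HLA-DR ELISA readout at 24 h after dosing in the BE3C primary human lung bronchial epithelial system; gain or loss of signal against DMSO, with parallel sulforhodamine B staining of total protein for overt cytotoxicity.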

[10] = read-out: Vascular cell adhesion molecule 1 (VCAM1), VCAM1 (gene 7412); assay: BSK_4H_VCAM1: BioMAP Diversity Plus: 4H Assay for Vascular cell adhesion molecule 1 (VCAM1) Biomarker Activity (AID 2283033); settings: primary human endothelial cells (HUVEC); actives raise or lower the signal;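 note: cell-surface VCAM-1 protein measured by ELISA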
Summary of the method: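 VCAM-1 ELISA read 24 h after chemical dosing of HUVEC in the BioMAP 4H system, with gain or loss of signal fitted relative to DMSO. Parallel SRB staining (560 nm) checked overt cytotoxicity.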

[11] = read-out: Monokine induced gamma interferon (MIG), CXCL9 (gene 4283); assay: BSK_BE3C_MIG: BioMAP Diversity Plus: BE3C Assay for Monokine induced gamma interferon (MIG) Biomarker Activity (AID 2283035); settings: primary human bronchial epithelial cells; actives raise or lower the signal
Summary of the method: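 Dose cells (human primary bronchial epithelial), incubate 24 h, quantify MIG by ELISA, then fit concentration–response in both directions relative to DMSO control.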

[12] = read-out: Transforming growth factor beta 1 (TGFb1), TGFB1 (gene 7040); assay: BSK_BE3C_TGFb1: BioMAP Diversity Plus: BE3C Assay for Transforming growth factor beta 1 (TGFb1) Biomarker Activity (AID 2283036); settings: primary human bronchial epithelial cells; actives raise or lower the signal
Summary of the method: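 ELISA readout of TGF-b1 from human lung bronchial epithelial primary cells, taken 24 h post-treatment. Gain or loss of signal fitted relative to DMSO baseline, with parallel SRB staining for overt cytotoxicity.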

[13] = read-out: Plasminogen activator inhibitor-1 (PAI1), SERPINE1 (gene 5054); assay: BSK_BE3C_PAI1: BioMAP Diversity Plus: BE3C Assay for Plasminogen activator inhibitor-1 (PAI1) Biomarker Activity (AID 2283037); settings: primary human bronchial epithelial cells; actives raise or lower the signal
Summary of the method: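 PAI-1 was measured by ELISA in human primary bronchial epithelial cultures 24 h after chemical dosing, with cytotoxicity checked by SRB total-protein staining in parallel cultures. Activity was fitted in both directions relative to DMSO.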

[14] = read-out: urokinase plasminogen activator (uPA), PLAU (gene 5328); assay: BSK_BE3C_uPA: BioMAP Diversity Plus: BE3C Assay for urokinase plasminogen activator (uPA) Biomarker Activity (AID 2283038); settings: primary human bronchial epithelial cells; actives raise or lower the signal
Summary of the method: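 ELISA read-out of uPA in human lung primary bronchial epithelial cultures, 24 h post-dosing. Gain or loss of signal fitted bidirectionally relative to DMSO baseline; cytotoxicity checked in parallel cultures via SRB total protein stain.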

[15] = read-out: Urokinase-type plasminogen activator receptor (uPAR), PLAUR (gene 5329); assay: BSK_BE3C_uPAR: BioMAP Diversity Plus: BE3C Assay for Urokinase-type plasminogen activator receptor (uPAR) Biomarker Activity (AID 2283039); settings: primary human bronchial epithelial cells; actives raise or lower the signal;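 note: cells exposed to compound for one day before measurement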
Summary of the method: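 uPAR levels were measured by ELISA after 24 h compound treatment of primary human bronchial epithelial cells, fitted in both directions relative to DMSO. Parallel SRB staining served as the cytotoxicity read-out.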

[16] = read-out: Interleukin-6 (IL6), IL6 (gene 3569); assay: BSK_CASM3C_IL6: BioMAP Diversity Plus: CASM3C Assay for Interleukin-6 (IL6) Biomarker Activity for (AID 2283040); settings: primary human coronary artery smooth muscle cells; actives raise or lower the signal
[17] = BSK_BE3C_SRB: Viability Assessment in the BioMAP Diversity Plus: BE3C Assay (AID 2283028); settings: primary human bronchial epithelial cells
Summary of the method: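 Primary human bronchial epithelium; chemical dosing, 24 h; 10% TCA fix, 0.1% SRB stain, A560; bidirectional fit vs DMSO baseline.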

[18] = read-out: Interferon-gamma inducible Protein 10 (IP10), CXCL10 (gene 3627); assay: BSK_BE3C_IP10: BioMAP Diversity Plus: BE3C Assay for Interferon-gamma inducible Protein 10 (IP10) Biomarker Activity (AID 2283034); settings: primary human bronchial epithelial cells; actives raise or lower the signal
Summary of the method: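 IP-10 quantified by ELISA in human primary bronchial epithelial cell cultures at 24 hours post-dosing. Gain or loss of signal fitted relative to DMSO; parallel SRB staining assessed overt cytotoxicity.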

[19] = BSK_3C_Vis: BioMAP Diversity Plus: 3C Assay for Morphology Visualization (AID 2283025); settings: primary human endothelial cells (HUVEC);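 note: fitted both ways so gain or loss versus DMSO counts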;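 for AC50: light microscopy image of cell morphology used as background control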
Summary of the method: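 Light-microscopy visualization of HUVEC cultures at 24 h post-treatment, with DMSO as baseline for bidirectional fitting.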

Measured: AC50

C=C(C)CN(CC)c1c([N+](=O)[O-])cc(C(F)(F)F)cc1[N+](=O)[O-]
active: [2] 30 µM
not listed: [17] | [18] | [19]
inactive: all other assays above

CC(C)NC(=O)N1CC(=O)N(c2cc(Cl)cc(Cl)c2)C1=O
active: [7] 23.1 µM
not listed: [6] | [18] | [19]
inactive: all other assays above

O=c1n(Cl)c(=O)n(Cl)c(=O)n1Cl
not listed: [6] | [19]
inactive: all other assays above

CCCCC(O)(Cn1cncn1)c1ccc(Cl)cc1Cl (centres undefined)
active: [3] 12.8 µM | [5] 14.3 µM | [9] 16 µM
not listed: [6] | [17] | [18] | [19]
inactive: all other assays above

O=C(Nc1ccccc1-c1ccc(Cl)cc1)c1cccnc1Cl
active: [9] 5.32 µM
not listed: [6] | [17] | [19]
inactive: all other assays above

CN=C=S
not listed: [17] | [18] | [19]
inactive: all other assays above

N#Cc1c(Cl)cccc1Cl
not listed: [18] | [19]
inactive: all other assays above

CCNP(=S)(OC)O/C(C)=C/C(=O)OC(C)C (centres undefined)
not listed: [6] | [17] | [18]
inactive: all other assays above

O=C1C2CC=CCC2C(=O)N1SC(Cl)(Cl)Cl (centres undefined)
active: [3] 12.1 µM | [19] 39 µM | [4] 23.9 µM | [9] 12.3 µM | [11] 13.5 µM | [12] 12.7 µM | [13] 12.4 µM | [14] 11.5 µM | [16] 30.9 µM
inactive: [1] | [2] | [5] | [6] | [7] | [8] | [10] | [15]

COc1cc(Cl)c(OC)cc1Cl
active: [5] 3.09 µM
not listed: [17] | [18]
inactive: all other assays above

CC(C)(C)C(=O)C(Oc1ccc(Cl)cc1)n1cncn1 (centres undefined)
not listed: [6] | [17] | [18]
inactive: all other assays above

CCSC(=O)N1CCCCCC1
not listed: [6] | [17] | [18] | [19]
inactive: all other assays above

COc1ccc(-c2ccccc2)cc1NNC(=O)OC(C)C
not listed: [6] | [17] | [19]
inactive: all other assays above

Cc1nc(N(C)C)nc(OC(=O)N(C)C)c1C
not listed: [17] | [18] | [19]
inactive: all other assays above

Cc1cnc(C2=NC(C)(C(C)C)C(=O)N2)c(C(=O)O)c1 (centres undefined)
active: [12] 4.93 µM
not listed: [6] | [19]
inactive: all other assays above

Nc1c(Cl)c(F)nc(OCC(=O)O)c1Cl
not listed: [6] | [17]
inactive: all other assays above

COC(=O)NS(=O)(=O)c1ccc(N)cc1
not listed: [18] | [19]
inactive: all other assays above

COc1cc(OC)nc(NC(=O)NS(=O)(=O)c2ncccc2OCC(F)(F)F)n1
not listed: [6] | [17] | [18] | [19]
inactive: all other assays above

CCCC(=NOCC)C1=C(O)CC(CC(C)SCC)CC1=O (centres undefined)
not listed: [6] | [19]
inactive: all other assays above

CC(C)Oc1cccc(NC(=O)c2ccccc2C(F)(F)F)c1
active: [2] 11.6 µM
not listed: [17] | [18]
inactive: all other assays above

CC(C)C1(C)N=C(c2ncccc2C(=O)O)NC1=O (centres undefined)
active: [5] 0.454 µM
not listed: [19]
inactive: all other assays above

— PubChem BioAssay (EPA / NIEHS)
